Results filed as inconclusive are left out. Activity calls are given as the source filed them. Unless noted, the call rests on the fitted dose curve; in most records, active means well fitted curve in the direction sought with a large enough effect in the repeat runs; inconclusive means weak or mixed curves; inactive means flat fitted curve, though single readings scatter.
Key:
[1] = qHTS assay to test for compound auto fluorescence at 535 nm (green) in HEK293 cells (AID 720680)
[2] = qHTS assay to test for compound auto fluorescence at 460 nm (blue) in HEK293 cell free culture (AID 720681)
Method in brief: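 Compounds were added to cell-free DMEM with 10% FBS and fluorescence read directly. The blue channel used 405 nm excitation and 460 nm emission, with triamterene as the reference fluorophore.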

[3] = qHTS assay to test for compound auto fluorescence at 535 nm (green) in HEK293 cell free culture (AID 720682)
Method in brief: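 Green-label autofluorescence (485 nm excitation, 535 nm emission) measured on compound added to cell-free culture medium (DMEM, 10% FBS). Output is expressed relative to fluorescein.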

[4] = qHTS assay to test for compound auto fluorescence at 590 nm (red) in HEK293 cell free culture (AID 720683)
Method in brief: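 Cell-free wells of DMEM with 10% FBS received compound, and intrinsic fluorescence was read at excitation/emission 540/590 nm. Values expressed as equivalence to Rose Bengal sodium.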

[5] = qHTS assay to test for compound auto fluorescence at 590 nm (red) in HepG2 cell free culture (AID 720684)
Method in brief: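 Compound was pinned into wells holding MEM with 10% FBS and no cells, and red fluorescence was read at Ex/Em 540/590 nm. Signal is expressed as auto fluorescence equivalency relative to Rose Bengal sodium.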

[6] = qHTS assay to test for compound auto fluorescence at 460 nm (blue) in HepG2 cell free culture (AID 720685)
Method in brief: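 Compound (23 nL) or DMSO pinned into cell-free MEM with 10% FBS; blue fluorescence read at 405/460 nm excitation/emission, expressed as auto-fluorescence equivalency to triamterene.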

[7] = qHTS assay to test for compound auto fluorescence at 535 nm (green) in HepG2 cell free culture (AID 720686)
[8] = qHTS assay to test for compound auto fluorescence at 460 nm (blue) in HepG2 cells (AID 720687)
Method in brief: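 HepG2 cells in MEM with 10% FBS, attached overnight at 37 C, were exposed to compound or DMSO for 1 hr at 37 C, 5% CO2. Blue fluorescence was read at 405/460 nm, with triamterene as reference fluorophore.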

[9] = target: Glucocorticoid receptor (Homo sapiens) (UniProt P04150); test: qHTS assay to identify small molecule agonists of the glucocorticoid receptor (GR) signaling pathway (AID 720691; active means well fitted activation curve with a large enough effect in the signal ratio in the repeat runs, not every such curve was filed as active; the % refers to the signal ratio)
Method in brief: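 qHTS in GR-bla HeLa cells: 4 h settling at 37 C/5% CO2, 18 h compound incubation at 37 C, 2 h LiveBLAzer B/G FRET substrate at room temperature, fluorescence intensity measured.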
On the % scale 0 is the no-effect control and ±100 the full control effect.

Glucocorticoid receptor (Homo sapiens), sequence (P04150 whole entry, looked up): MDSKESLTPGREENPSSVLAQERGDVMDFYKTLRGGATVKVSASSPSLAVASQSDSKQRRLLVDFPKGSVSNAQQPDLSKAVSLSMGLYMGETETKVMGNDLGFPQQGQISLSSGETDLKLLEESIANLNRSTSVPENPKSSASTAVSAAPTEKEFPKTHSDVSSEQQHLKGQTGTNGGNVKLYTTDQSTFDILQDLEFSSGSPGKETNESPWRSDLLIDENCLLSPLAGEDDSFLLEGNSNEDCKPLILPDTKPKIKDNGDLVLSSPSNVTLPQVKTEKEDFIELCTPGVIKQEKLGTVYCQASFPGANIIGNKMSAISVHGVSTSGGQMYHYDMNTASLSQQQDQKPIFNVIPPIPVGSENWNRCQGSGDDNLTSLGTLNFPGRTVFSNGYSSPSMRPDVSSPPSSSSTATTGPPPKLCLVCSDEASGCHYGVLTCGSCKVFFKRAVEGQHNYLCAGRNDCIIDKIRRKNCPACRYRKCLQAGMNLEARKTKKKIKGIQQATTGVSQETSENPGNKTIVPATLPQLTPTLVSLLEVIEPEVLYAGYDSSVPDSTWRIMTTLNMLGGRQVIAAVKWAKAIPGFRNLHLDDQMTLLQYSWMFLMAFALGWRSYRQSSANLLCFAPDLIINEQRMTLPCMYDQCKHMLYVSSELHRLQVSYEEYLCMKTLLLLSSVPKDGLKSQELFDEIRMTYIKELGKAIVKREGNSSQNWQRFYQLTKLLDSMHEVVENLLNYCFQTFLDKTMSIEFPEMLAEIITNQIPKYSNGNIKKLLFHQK

c1ccc2c(CC3=NCCN3)cccc2c1
inactive: outcome [1] | outcome [2] | outcome [3] | outcome [4] | outcome [5] | outcome [6] | outcome [7] | outcome [8]

Cn1nnc2c(C(N)=O)ncn2c1=O
inactive: outcome [1] | outcome [2] | outcome [3] | outcome [4] | outcome [5] | outcome [6] | outcome [7] | outcome [8]

O=S(=O)(O)c1ccc2c(N=Nc3ccc(S(=O)(=O)O)c4ccccc34)c(O)c(S(=O)(=O)O)cc2c1
inactive: outcome [1] | outcome [2] | outcome [3] | outcome [4] | outcome [5] | outcome [6] | outcome [7] | outcome [8]

CCCCCCC1(C)CCC(=O)O1 (centres undefined)
inactive: outcome [1] | outcome [2] | outcome [3] | outcome [4] | outcome [5] | outcome [6] | outcome [7] | outcome [8]

OC1OCCOC1O (centres undefined)
inactive: outcome [1] | outcome [2] | outcome [3] | outcome [4] | outcome [5] | outcome [6] | outcome [7] | outcome [8] | Potency [9]

Cc1ccc(C)c([N+](=O)[O-])c1
inactive: outcome [1] | outcome [2] | outcome [3] | outcome [4] | outcome [5] | outcome [6] | outcome [7] | outcome [8] | Potency [9]

CSc1cnccn1
inactive: outcome [1] | outcome [2] | outcome [3] | outcome [4] | outcome [5] | outcome [6] | outcome [7] | outcome [8]

CCCC(=O)OCCC(C)CCC=C(C)C (centres undefined)
inactive: outcome [1] | outcome [2] | outcome [3] | outcome [4] | outcome [5] | outcome [6] | outcome [7] | outcome [8]

CCNC(=O)NCc1cccc(Cl)c1
inactive: outcome [1] | outcome [2] | outcome [3] | outcome [4] | outcome [5] | outcome [6] | outcome [7] | outcome [8]

CCCCCCCCCCCCCBr
inactive: outcome [1] | outcome [2] | outcome [3] | outcome [4] | outcome [5] | outcome [6] | outcome [7] | outcome [8]

C=CCCCCCCCCC(=O)OCCCC
inactive: outcome [1] | outcome [2] | outcome [3] | outcome [4] | outcome [5] | outcome [6] | outcome [7] | outcome [8]

CCCc1ccc(O)cc1
inactive: outcome [1] | outcome [2] | outcome [3] | outcome [4] | outcome [5] | outcome [6] | outcome [7] | outcome [8] | Potency [9]

CCCCCCCCCCCCCCCCCCOCCO
inactive: fluorescence, % of fluorescein [1] -0.0578% [at 18.6 µM] | fluorescence, % of fluorescent control [2] -0.0158% [at 18.6 µM] | activity change [3] -0.0191% [at 18.6 µM] | fluorescence, % of fluorescent control [4] 0.138% [at 18.6 µM] | fluorescence, % of Rose Bengal [5] -0.0112% [at 18.6 µM] | fluorescence, % of fluorescent control [6] 0.0125% [at 18.6 µM] | fluorescence, % of fluorescein control [7] -0.0027% [at 18.6 µM] | fluorescence, % of fluorescent control [8] 0.0321% [at 18.6 µM] | Potency [9]

O=C=NCC1CCCC(CN=C=O)C1 (centres undefined)
inactive: outcome [1] | outcome [2] | outcome [3] | outcome [4] | outcome [5] | outcome [6] | outcome [7] | outcome [8]

C#CCN[C@@H]1CCc2ccccc21
inactive: outcome [1] | outcome [2] | outcome [3] | outcome [4] | outcome [5] | outcome [6] | outcome [7] | outcome [8]

O=C(Cl)c1ccccc1[N+](=O)[O-]
inactive: outcome [1] | outcome [2] | outcome [3] | outcome [4] | outcome [5] | outcome [6] | outcome [7] | outcome [8] | Potency [9]

O=C1OCCO1
inactive: outcome [1] | outcome [2] | outcome [3] | outcome [4] | outcome [5] | outcome [6] | outcome [7] | outcome [8] | Potency [9]

COc1cc2c(cc1OC)C(=O)C(CC1CCN(Cc3ccccc3)CC1)C2 (centres undefined)
inactive: outcome [1] | outcome [2] | outcome [3] | outcome [4] | outcome [5] | outcome [6] | outcome [7] | outcome [8]

CCOc1cccc(N)c1
inactive: outcome [1] | outcome [2] | outcome [3] | outcome [4] | outcome [5] | outcome [6] | outcome [7] | outcome [8]

NCCOCCN
inactive: outcome [1] | outcome [2] | outcome [3] | outcome [4] | outcome [5] | outcome [6] | outcome [7] | outcome [8]

CN1CCOC(c2ccccc2)c2ccccc2C1 (centres undefined)
inactive: fluorescence, % of fluorescein [1] -0.0031% [at 18.6 µM] | fluorescence, % of fluorescent control [2] -0.103% [at 18.6 µM] | activity change [3] -0.0245% [at 18.6 µM] | fluorescence, % of fluorescent control [4] -0.107% [at 18.6 µM] | fluorescence, % of Rose Bengal [5] 0.115% [at 18.6 µM] | fluorescence, % of fluorescent control [6] -0.0245% [at 18.6 µM] | fluorescence, % of fluorescein control [7] 0.0063% [at 18.6 µM] | fluorescence, % of fluorescent control [8] 0.0046% [at 18.6 µM]

O=C(O)CONC(=O)c1ccccc1
inactive: outcome [1] | outcome [2] | outcome [3] | outcome [4] | outcome [5] | outcome [6] | outcome [7] | outcome [8]

NCc1ccc(S(N)(=O)=O)cc1
inactive: fluorescence, % of fluorescein [1] 0.0433% [at 18.6 µM] | fluorescence, % of fluorescent control [2] 0.104% [at 18.6 µM] | activity change [3] -0.0097% [at 18.6 µM] | fluorescence, % of fluorescent control [4] 0.469% [at 18.6 µM] | fluorescence, % of Rose Bengal [5] 0.496% [at 18.6 µM] | fluorescence, % of fluorescent control [6] 0.0628% [at 18.6 µM] | fluorescence, % of fluorescein control [7] 0.0245% [at 18.6 µM] | fluorescence, % of fluorescent control [8] 0.0103% [at 18.6 µM]

CO[C@@]1(NC(=O)Cc2cccs2)C(=O)N2C(C(=O)O)=C(COC(N)=O)CS[C@@H]21
inactive: outcome [1] | outcome [2] | outcome [3] | outcome [4] | outcome [5] | outcome [6] | outcome [7] | outcome [8]

C[C@H]1[C@@H](c2ccccc2)NC(=O)N1C
inactive: outcome [1] | outcome [2] | outcome [3] | outcome [4] | outcome [5] | outcome [6] | outcome [7] | outcome [8]

C=CC(=O)OCC1CCCO1 (centres undefined)
inactive: outcome [1] | outcome [2] | outcome [3] | outcome [4] | outcome [5] | outcome [6] | outcome [7] | outcome [8]
